Structures can show the parent of a compound that is named as a salt.
Key:
Conditions in all cases: treatment time: 24 h
A549-ACTB-RAB5A = test: phenotypically active (imaging signature differs from DMSO and reproducible) at any of 0.3-9 uM (binary (1 = active, 0 = inactive)); higher = active
In short: (§1)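 Fifteen reporter lines derived from A549, HepG2 and WPMY1 cells by gene editing, carrying BFP for segmentation plus GFP and RFP/FusionRed markers, were exposed to 0.3, 1, 3 or 9 µM for 24 h in four wells each and imaged live. Live-cell features from each well were normalised to solvent control wells. A well set counted as deviating when ≥3 of 4 wells lay beyond the 95th percentile of control Euclidean distances, and as reproducible when the median replicate Pearson correlation exceeded the 95th percentile of non-replicates. Phenotypic activity was assigned only when both criteria were met.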

A549-CANX-COX4 = test: as above
In short: as §1

A549-GM130-SQSTM1 = test: as above
In short: as §1

A549-TP53BP1-CLTA = test: as above
In short: as §1

A549-TUBA1B-RELA = test: as above
In short: as §1

HepG2-ACTB-RAB5A [1] = test: as above
In short: as §1

HepG2-CANX-COX4 [2] = test: as above
In short: as §1

HepG2-GM130-SQSTM1 [3] = test: as above
In short: as §1

HepG2-TP53BP1-CLTA = test: as above
In short: as §1

HepG2-TUBA1B-RELA = test: as above
In short: as §1

WPMY1-ACTB-RAB5A = test: as above
In short: as §1

WPMY1-CANX-COX4 = test: as above
In short: as §1

WPMY1-GM130-SQSTM1 [4] = test: as above
In short: as §1

WPMY1-TP53BP1-CLTA [5] = test: as above
In short: as §1

WPMY1-TUBA1B-RELA = test: as above
In short: as §1

HepG2-GM130-SQSTM1 [6] = test: lowest phenotypically active concentration; higher = less potent
In short: as §1

WPMY1-GM130-SQSTM1 [7] = test: as above
In short: as §1

WPMY1-TP53BP1-CLTA [8] = test: as above
In short: as §1

HepG2-ACTB-RAB5A [9] = test: as above
In short: as §1

HepG2-CANX-COX4 [10] = test: as above
In short: as §1

Compound	phenotypically active (A549-ACTB-RAB5A)	phenotypically active (A549-CANX-COX4)	phenotypically active (A549-GM130-SQSTM1)	phenotypically active (A549-TP53BP1-CLTA)	phenotypically active (A549-TUBA1B-RELA)	phenotypically active (HepG2-ACTB-RAB5A [1])	phenotypically active (HepG2-CANX-COX4 [2])	phenotypically active (HepG2-GM130-SQSTM1 [3])	phenotypically active (HepG2-TP53BP1-CLTA)	phenotypically active (HepG2-TUBA1B-RELA)	phenotypically active (WPMY1-ACTB-RAB5A)	phenotypically active (WPMY1-CANX-COX4)	phenotypically active (WPMY1-GM130-SQSTM1 [4])	phenotypically active (WPMY1-TP53BP1-CLTA [5])	phenotypically active (WPMY1-TUBA1B-RELA)	lowest phenotypically active concentration (HepG2-GM130-SQSTM1 [6])	lowest phenotypically active concentration (WPMY1-GM130-SQSTM1 [7])	lowest phenotypically active concentration (WPMY1-TP53BP1-CLTA [8])	lowest phenotypically active concentration (HepG2-ACTB-RAB5A [9])	lowest phenotypically active concentration (HepG2-CANX-COX4 [10])
C[C@H]1CC[C@@H]2N(C1)C[C@H]1[C@@H]3C[C@H]4[C@@H](CC(=O)[C@H]5C[C@@H](O)CC[C@@]54C)[C@@H]3CC[C@H]1[C@]2(C)O [Imperialine]	0 (inactive)	0 (inactive)	0 (inactive)	0 (inactive)	0 (inactive)	0 (inactive)	0 (inactive)	0 (inactive)	0 (inactive)	0 (inactive)	1 (active)	1 (active)	0 (inactive)	0 (inactive)	0 (inactive)					
O=C1C=C2C=C[C@@H]3C[C@@]2(O1)[C@H]1CCCCN31 [Securinine]	0 (inactive)	0 (inactive)	0 (inactive)	0 (inactive)	0 (inactive)	0 (inactive)	0 (inactive)	1 (active)	0 (inactive)	0 (inactive)	0 (inactive)	0 (inactive)	0 (inactive)	0 (inactive)	1 (active)	9 µM				
CCC(=O)O[C@](Cc1ccccc1)(c1ccccc1)[C@H](C)CN(C)C [propoxyphene]		0 (inactive)		0 (inactive)		0 (inactive)	0 (inactive)	0 (inactive)	0 (inactive)	0 (inactive)	0 (inactive)	0 (inactive)	0 (inactive)	0 (inactive)	0 (inactive)					
c1ccc([C@@H]2C[C@H]2NC2CCNCC2)cc1 [GSK LSD 1 dihydrochloride]	0 (inactive)	0 (inactive)	0 (inactive)	0 (inactive)	0 (inactive)	0 (inactive)	0 (inactive)	0 (inactive)	0 (inactive)	0 (inactive)	0 (inactive)	0 (inactive)	1 (active)	0 (inactive)	0 (inactive)		9 µM			
C[C@@H](CO)NC(=O)[C@@H]1C=C2c3cccc4[nH]cc(c34)C[C@H]2N(C)C1 [Ergobasine]	0 (inactive)	0 (inactive)	1 (active)	1 (active)	0 (inactive)	0 (inactive)	0 (inactive)	1 (active)	0 (inactive)	0 (inactive)	0 (inactive)	1 (active)	1 (active)	1 (active)	0 (inactive)	9 µM	9 µM	9 µM		
C[C@H]1C(=O)O[C@@H]2CCN3CC=C(COC(=O)[C@](C)(O)[C@]1(C)O)[C@H]23 [Monocrotaline]	0 (inactive)	0 (inactive)	0 (inactive)	0 (inactive)	1 (active)	0 (inactive)	0 (inactive)	0 (inactive)	0 (inactive)	0 (inactive)	0 (inactive)	0 (inactive)	0 (inactive)	0 (inactive)	0 (inactive)					
CC(C)c1cccc(C(C)C)c1O [propofol]	0 (inactive)	0 (inactive)	0 (inactive)	0 (inactive)	0 (inactive)	0 (inactive)	0 (inactive)	0 (inactive)	0 (inactive)	0 (inactive)	0 (inactive)	0 (inactive)	1 (active)	0 (inactive)	0 (inactive)		3 µM			
COc1cc2c(cc1O)C[C@H]1c3c(cc(O)c(OC)c3-2)CCN1C [Boldine]	0 (inactive)	0 (inactive)	1 (active)	0 (inactive)	1 (active)	1 (active)	0 (inactive)	0 (inactive)	0 (inactive)	0 (inactive)	0 (inactive)	0 (inactive)	1 (active)	0 (inactive)	0 (inactive)		1 µM		9 µM	
CCCN1C[C@H](CSC)C[C@@H]2c3cccc4[nH]cc(c34)C[C@H]21 [pergolide]	0 (inactive)	0 (inactive)	0 (inactive)	0 (inactive)	0 (inactive)	0 (inactive)	0 (inactive)	0 (inactive)	0 (inactive)	0 (inactive)	0 (inactive)	0 (inactive)	1 (active)	0 (inactive)	0 (inactive)		9 µM			
N[C@@H]1C[C@H]1c1cc(F)cc(F)c1OCc1ccccc1	0 (inactive)	0 (inactive)	0 (inactive)	0 (inactive)	0 (inactive)	0 (inactive)	0 (inactive)	0 (inactive)	0 (inactive)	0 (inactive)	1 (active)	0 (inactive)	1 (active)	1 (active)	0 (inactive)		9 µM	9 µM		
CN1[C@@H]2CC[C@H]1C[C@@H](OC(=O)C(CO)c1ccccc1)C2 (some centres undefined) [Atropine sulfate monohydrate]	0 (inactive)	0 (inactive)	0 (inactive)		0 (inactive)	0 (inactive)	0 (inactive)	0 (inactive)		0 (inactive)	0 (inactive)	0 (inactive)	0 (inactive)		0 (inactive)					
C[C@]12CC[C@H]3[C@@H](CCC4=CC(=O)CC[C@@]43C)[C@@H]1CC[C@@H]2O [testosterone]	0 (inactive)	0 (inactive)	0 (inactive)	0 (inactive)	0 (inactive)	0 (inactive)	1 (active)	0 (inactive)	0 (inactive)	0 (inactive)	0 (inactive)	0 (inactive)	1 (active)	0 (inactive)	0 (inactive)		9 µM			3 µM
C[C@H]1CCCC=C[C@@H]2C[C@H](O)C[C@H]2[C@H](O)C=CC(=O)O1 [brefeldin-a]		1 (active)		1 (active)		1 (active)	1 (active)	1 (active)	1 (active)	1 (active)	1 (active)	1 (active)	1 (active)	1 (active)	1 (active)	≤ 0.3 µM	≤ 0.3 µM	≤ 0.3 µM	≤ 0.3 µM	≤ 0.3 µM
Cc1sc2c(c1C)C(c1ccc(Cl)cc1)=N[C@H](CC(=O)OC(C)(C)C)c1nnc(C)n1-2	0 (inactive)	0 (inactive)	0 (inactive)	0 (inactive)	0 (inactive)	1 (active)	1 (active)	1 (active)	0 (inactive)	0 (inactive)	0 (inactive)	0 (inactive)	1 (active)	0 (inactive)	1 (active)	9 µM	9 µM		9 µM	9 µM
BrC1C(Br)C(Br)C(Br)C(Br)C1Br (centres undefined) [1,2,3,4,5,6-Hexabromocyclohexane]	0 (inactive)	0 (inactive)	0 (inactive)	0 (inactive)	0 (inactive)	0 (inactive)	0 (inactive)	1 (active)	0 (inactive)	0 (inactive)	0 (inactive)	0 (inactive)	0 (inactive)	0 (inactive)	0 (inactive)	9 µM				
CC(C)C[C@H]1C(=O)N2CCC[C@H]2[C@]2(O)O[C@](NC(=O)[C@@H]3C=C4c5cccc6[nH]c(Br)c(c56)C[C@H]4N(C)C3)(C(C)C)C(=O)N12 [bromocriptine]		0 (inactive)		1 (active)		1 (active)	1 (active)	1 (active)	1 (active)	1 (active)	0 (inactive)	0 (inactive)	1 (active)	1 (active)	0 (inactive)	9 µM	9 µM	9 µM	9 µM	9 µM
CCN(CC)CCN1C(=O)CN=C(c2ccccc2F)c2cc(Cl)ccc21 [flurazepam]	0 (inactive)	0 (inactive)	0 (inactive)	0 (inactive)	0 (inactive)	0 (inactive)	1 (active)	0 (inactive)	0 (inactive)	0 (inactive)	0 (inactive)	0 (inactive)	0 (inactive)	0 (inactive)	0 (inactive)					1 µM
C[N+]12CCC(CC1)C(OC(=O)C(O)(c1ccccc1)c1ccccc1)C2 (centres undefined) [clidinium]		0 (inactive)		0 (inactive)		0 (inactive)	0 (inactive)	0 (inactive)	0 (inactive)	0 (inactive)	0 (inactive)	0 (inactive)	0 (inactive)	0 (inactive)	0 (inactive)					
C=C(C)[C@H]1Cc2c(ccc3c2O[C@@H]2COc4cc(OC)c(OC)cc4[C@@H]2C3=O)O1 [Rotenone]		1 (active)		1 (active)		1 (active)	1 (active)	1 (active)	1 (active)	1 (active)	1 (active)	1 (active)	1 (active)	1 (active)	1 (active)	≤ 0.3 µM	1 µM	≤ 0.3 µM	≤ 0.3 µM	≤ 0.3 µM
CC[C@H]1CN2CCC1C[C@H]2[C@H](O)c1ccnc2ccc(OC)cc12 (some centres undefined) [Hydroquinine hydrobromide hydrate]		0 (inactive)		0 (inactive)		0 (inactive)	0 (inactive)	0 (inactive)	0 (inactive)	0 (inactive)	0 (inactive)	0 (inactive)	0 (inactive)	1 (active)	0 (inactive)			9 µM		

— the supplement of paper PMC7411054
